The values that follow come from ChEMBL document CHEMBL4513216, “Probing the Open Global Health Chemical Diversity Library for Multistage-Active Starting Points for Next-Generation Antimalarials” (ACS Infect Dis, 2020).

SMILES strings stand for the structures. Among all 69,000 compounds or so, about 8,600 (12%) showed an effect of 50% or more. Shown is part of a subset that was picked to be rich in strong results.

In the assay the test system is Plasmodium berghei. Kind of assay: Screen against P. berghei liver stage (PbLuc), transformed with Luciferase, at 10uM. The conditions noted are these: tested at 10 uM. The class given is functional, HepG2.
With `Cc1ccc2c(c1)c(CNC(C)Cn1nc(C)cc1C)nn2C` (centres undefined), the INHIBITION was 10.9%.
The figure for `Cn1ccnc1CN1CCN(CCOc2ccccc2F)CC1` is 7.27%; for `O=C(Nc1cccc(CNCc2ccsc2)c1)C1CC1` it is 21.8%; for `Cc1nn(C)c(Cl)c1C1CCCN1C(=O)CCNc1ncccn1` (centres undefined) it is -35.7%.
The figure for `Cc1cnc(N2CC[C@@H]3O[C@@H](COCc4ccccn4)CC[C@@H]32)nc1` is 41.6%.
`CC(C)c1nnc(CN2CCN(C(C)c3nc(C4CC4)no3)CC2)o1` (centres undefined): the INHIBITION was 33.3%.
Regarding `Cc1ccc(-c2nc(CN3CCN(C(=O)C4CC4)CC3)cs2)o1`, the INHIBITION worked out at -34%.
The figure for `O=C(NCc1cccnc1)N1CCc2ncnc(C3CC3)c2CC1` is -14.3%.
The figure for `CCN1CCCC1CN(Cc1ccoc1)CC1CCN(CCOC)CC1` (centres undefined) is 53.7%; for `Cc1nn2c(NC(=O)CSc3ncccn3)csc2nc1=O` it is 3.77%.
The figure for `CC(=O)c1ccc(N2CCC3(CCC(=O)N(CCCO)C3)CC2)nc1` is 30.9%.
In the case of `Cc1ccccc1NC(=O)c1cncc(C2CCNCC2)n1`, the INHIBITION is given as -20.6%.
Consider `CN1CCCC(c2nccnc2-c2cccc(C(F)(F)F)c2)C1` (centres undefined), for which the INHIBITION came to 19.64%.
The figure for `COc1cc(C(=O)N(Cc2cccs2)C2CC2)cc2c1OCCO2` is 47.4%; for `Fc1ccc(CN2CC[C@H]3O[C@@H](COCc4cccnc4)CC[C@H]32)cc1` it is 39.2%; for `O=C(NCc1ccccn1)C1=NN(c2ccccc2)C(=O)CN1` it is -170%.
The figure for `CCNC(c1ccc(Cl)cc1)c1cccnc1` (centres undefined) is 3.15%; for `Cc1nnc(NCc2cccc(OCC3CCCO3)c2)c(C#N)c1C` (centres undefined) it is 1.74%; for `CCn1c(C)nnc1SCCNc1cc(OC)ncn1` it is 22.1%.
The figure for `Cc1nc(CNC(=O)NC2CCN(c3cccc(Cl)c3)C2)no1` (centres undefined) is 56.3%; for `COc1ccc(COCC(=O)NC2CCc3nc(C)cn3C2)cc1` (centres undefined) it is 21.7%.
For `CN(C)c1nc(N)nc(CN2CCCC(c3ccccc3)CC2)n1` (centres undefined), the INHIBITION was 57.8%.
The figure for `COc1ccc(CCC2CCCN(C(=O)c3cnc(N)nc3C)C2)cc1` (centres undefined) is 34.9%.
The figure for `N#Cc1cc(NC(=O)c2ccsc2)ccc1N1CCC(O)CC1` is 35.1%.
The figure for `COCCOCCNC(=O)N1CCc2c(F)ccc(F)c2C1` is 5.38%; for `COc1ncccc1C(=O)N1CCCC1c1nc(-c2ccccc2)no1` (centres undefined) it is 64.9%.
`CCCC(=O)N1CCCN(C(=O)c2oc(C)nc2C)CC1`: the INHIBITION worked out at 80%.
With `CN1CCCC(c2cccc(-c3cccc(F)c3)n2)C1` (centres undefined), the INHIBITION was 36%.
The figure for `CCc1nnc(CS(=O)(=O)c2ccc(C)cc2)n1C` is 35.1%.
For `O=C(C[S+]([O-])Cc1cccc(C(F)(F)F)c1)NC1CCCC1` (centres undefined), the INHIBITION came out at 21.9%.
The figure for `NC(=O)C(Cc1ccccc1)NS(=O)(=O)Cc1ccccc1F` (centres undefined) is 50.5%.
The figure for `CC(=O)N1CCc2c(nc(N(C)C)nc2NCCCn2ccnc2)C1` is 18.4%.
The figure for `Cc1cc(C)nc(Nc2cccc(C3CCCN(CC4CC4)C3)n2)n1` (centres undefined) is 47.2%; for `Cc1cc(CNC(C)Cn2cncn2)ccc1Br` (centres undefined) it is 41.4%; for `COc1ccc2c(c1)NC(C1CCN(C(=O)C3CC3)CC1)NS2(=O)=O` (centres undefined) it is -30.9%.
Turning to `c1ccc(-n2cc(CN3CCCC3Cn3cccn3)nn2)cc1` (centres undefined), the INHIBITION was -18%.
The figure for `CN1CC(=O)N(c2ccccc2)CC12CCN(C(=O)c1ccnnc1)C2` (centres undefined) is -7.29%.
The figure for `O=C(c1cccnc1)N1CCC2(CC1)CNc1c(F)cccc12` is 40.5%.
The figure for `CN1CCN(c2ccc(NC(=O)c3cccs3)c(C(F)(F)F)c2)CC1` is -29%.
Consider `CN(CCc1ccccn1)C(=O)c1cn2c(n1)CNCC2`, for which the INHIBITION was 66.5%.
As to `Cc1nn(C)c(C)c1C(=O)N1CCN(C(=O)CCC2CCCCC2)CC1`, the INHIBITION was 28.7%.
`CC(C)c1cnc(CN(C)C2CCN(CCn3cc(C#N)cn3)C2)o1` (centres undefined): the INHIBITION is on record as -6.44%.
The figure for `Cc1nccn1CCN(C)C(=O)C1CCN(C(=O)C2CCC2)CC1` is 16.9%.
In the case of `c1ccc2sc(N3CCC4(CCCN4Cc4ncc[nH]4)CC3)nc2c1`, the INHIBITION turned out to be 51.6%.
In the case of `CCCc1nc(CNc2cc(CS(C)(=O)=O)ccc2Cl)no1`, the INHIBITION turned out to be 52.2%.
The figure for `CC(=O)N(Cc1ncc(C)o1)C1CCN(CCOc2ccccc2)C1` (centres undefined) is 8.31%; for `Cc1ccc(OCCN(C)Cc2nccn2C)c(C)c1` it is 55%; for `Fc1ccc(CNCc2nnc3n2CC(C(F)(F)F)CC3)c(F)c1` (centres undefined) it is 63%.
The figure for `CCn1nccc1S(=O)(=O)N1CCC2(CCCN(C(C)C)C2=O)C1` (centres undefined) is 33%; for `CC(C)(NS(C)(=O)=O)c1nc(-c2ccc(F)c(F)c2)no1` it is -7.02%.
Consider `CC(C)N1CCC2(CC1)CC(NCc1ccccn1)c1ccccc1O2` (centres undefined), for which the INHIBITION is 7.31%.
The figure for `Cn1nc(Cn2cccn2)c2c1CN(C1CCOC1)C2` (centres undefined) is -4.02%.
With `O=C(CC1CCCC1)NCCS(=O)(=O)N1CCN(c2ccccc2)CC1`, the INHIBITION amounted to -16.4%.
Turning to `Cc1cnn(CCNCc2cccc(C#N)c2)c1`, the INHIBITION is given as 32.2%.
